Laboratory results taken from PubChem BioAssay (EPA / NIEHS).
Several values for one entry are separate records, joined by “and”; a condition that tells them apart may be missing. Equal entries are not always repeated. Some compounds were tested as several samples or in several runs, with calls that do not always agree. Activity calls are given as the source filed them. Rule for the calls: active = hit-call score of the fitted dose curve at least 0.9, where 1 is the maximum; inactive = score below 0.9.

Assay: ATG_Sox_CIS: Attagene CIS-FACTORIAL HepG2 Assay for human SRY-box transcription factor (SOX) (AID 2282960)
Settings: HepG2 Attagene cis-factorial SOX reporter, mRNA; actives raise or lower the signal
Procedure: ATG_CIS is a cell-based, multiplexed-readout assay that uses HepG2, a human liver cell line, with measurements taken at 24 hours after chemical dosing in a 24-well plate.ATG_Sox_CIS is one of 52 assay component(s) measured or calculated from the ATG_CIS assay. It is designed to make measurements of mRNA induction, a form of inducible reporter, as detected with fluorescence intensity signals by Reverse transcription polymerase chain reaction (RT-PCR) and Capillary electrophoresis technology.Data from the assay component ATG_Sox_CIS was analyzed into 1 assay endpoint. This assay endpoint, ATG_Sox_CIS, was analyzed with bidirectional fitting relative to DMSO as the negative control and baseline of activity. Using a type of inducible reporter, measures of mRNA for gain or loss-of-signal activity can be used to understand the reporter gene at the transcription factor-level as they relate to the gene SOX1. Furthermore, this assay endpoint can be referred to as a primary readout, because this assay has produced multiple assay endpoints where this one serves a reporter gene function. To generalize the intended target to other relatable targets, this assay endpoint is annotated to the dna binding intended target family, where the subfamily is HMG box protein.
Human liver HepG2 cells are transiently transfected with multiple reporter transcription units (MRTUs) in 6-well plates using FuGene 6 reagent (Roche; 3 ml FuGene/1 mg DNA). The MRTU constructs are regulated by a cis-regulating element (promoter). […] A major difference between the CIS and TRANS system is that in CIS activities of endogenous TFs are measured, whereas the TRANS assay evaluates changes in activities of exogenous, chimeric NR-Gal4 proteins. […] At the end of 24 hour incubation, total RNA was isolated using TriZol reagent (Invitrogen). The isolated RNA is then reverse-transcribed using oligo(dT) primer and Mo-MLV reverse transcriptase (Invitrogen) with DNAse I (Ambion) treatment for 30 min. The one-tenth of the produced cDNA was amplified by PCR using Taq DNA polymerase (Invitrogen) and two reporter sequence-specific primers. The PCR products were fluorescently labeled by primer extension with 6-arboxyfluorescein (6-FAM) 5'-labeled reporter sequence-specific primer (2 min at 95 C, 20 s at 68 C and 10 min at 72 C) and these products were digested with 5U of HpaI (New England Biolabs) for 2h at 37 C. The fragments were purified using Qiaquick PCR columns (Qiagen), analyzed on an ABI 3130xL genetic analyzer (Applied Biosystems) with peak positions identified by using a set of X-rhodamine (ROX)-labeled MapMarker1000 molecular weight standards (BioVentures). The raw capillary electrophoresis data was processed using Attagraph software (Attagene).

Row | Structure (SMILES) | outcome | AC50
1 | N#Cc1cc(Br)c(O)c(Br)c1 | inactive | –
2 | C#CCOS(=O)OC1CCCCC1Oc1ccc(C(C)(C)C)cc1 (stereo not given) | – | 4.22 µM (active)
3 | CON(C)C(=O)Nc1ccc(Cl)c(Cl)c1 | inactive | –
4 | COP(=S)(OC)Oc1nc(Cl)c(Cl)cc1Cl | inactive | –
5 | Cc1c(F)c(F)c(COC(=O)C2C(/C=C(\Cl)C(F)(F)F)C2(C)C)c(F)c1F (stereo not given) | inactive | –
6 | C=CCC1=C(C)C(OC(=O)C2C(C=C(C)C)C2(C)C)CC1=O (stereo not given) | inactive | 90.4 µM (active) and 105 µM (active)
7 | CC(C)(C)c1ccc(CSc2cnn(C(C)(C)C)c(=O)c2Cl)cc1 | inactive | –
8 | OC(c1ccc(Cl)cc1)(c1cncnc1)c1ccccc1Cl (stereo not given) | inactive | –
9 | COc1nc(C)nc(NC(=O)NS(=O)(=O)c2ccccc2Cl)n1 | inactive | –
10 | CCc1nn(C)c(C(=O)NCc2ccc(C(C)(C)C)cc2)c1Cl | inactive | –
11 | COC(=O)c1ccccc1C(=O)OC | inactive | –
12 | Fc1ccc(Oc2ccnc3cc(Cl)cc(Cl)c23)cc1 | inactive | –
13 | CS/C(C)=N/OC(=O)N(C)SN(C)C(=O)O/N=C(\C)SC | inactive | –
14 | C=CC1(C)OC(=O)N(c2cc(Cl)cc(Cl)c2)C1=O (stereo not given) | inactive | –
15 | Cc1cc(Cl)ccc1OCC(=O)O | inactive | –
16 | N#Cc1nn(-c2c(Cl)cc(C(F)(F)F)cc2Cl)c(N)c1S(=O)C(F)(F)F (stereo not given) | inactive | –
17 | CCCCNC(=O)OCC#CI | inactive | 26.5 µM (active)
18 | COc1nc(NC(C)C)nc(NC(C)C)n1 | inactive | –
19 | COc1cnc(OC)n2nc(NS(=O)(=O)c3c(OCC(F)F)cccc3C(F)(F)F)nc12 | inactive | –

Row | Structure (SMILES) | outcome | AC50
20 | COC(=O)C=C(C)OP(=O)(OC)OC | inactive | –
21 | N#CC(CCc1ccc(Cl)cc1)(Cn1cncn1)c1ccccc1 (stereo not given) | inactive | –
22 | COc1nc(C)nc(NC(=O)NS(=O)(=O)c2ccccc2CCC(F)(F)F)n1 | inactive | –
23 | CCCN(CCC)c1c([N+](=O)[O-])cc(S(N)(=O)=O)cc1[N+](=O)[O-] | inactive | –
24 | CCON=C(CC)C1=C(O)CC(c2c(C)cc(C)cc2C)CC1=O (stereo not given) | inactive | –
25 | CC(C)Oc1cc(-n2nc(C(C)(C)C)oc2=O)c(Cl)cc1Cl | inactive | –
26 | CCOP(=S)(OCC)SCn1c(=O)oc2cc(Cl)ccc21 | inactive | –
27 | C=CCC1=C(C)[C@@H](OC(=O)[C@@H]2[C@@H](C=C(C)C)C2(C)C)CC1=O | inactive | –
28 | CC1COC(Cn2cncn2)(c2ccc(Oc3ccc(Cl)cc3)cc2Cl)O1 (stereo not given) | inactive | –
29 | CCOC(=O)CC(SP(=S)(OC)OC)C(=O)OCC (stereo not given) | inactive | –
30 | CC(Oc1ccc(Cl)cc1Cl)C(=O)O (stereo not given) | inactive | –
31 | CO/C=C(/C(=O)OC)c1ccccc1Oc1cc(Oc2ccccc2C#N)ncn1 | inactive | –
32 | O=C(O)c1nc(Cl)ccc1Cl | inactive | –
33 | CC(C)C1(C)N=C(c2nc3ccccc3cc2C(=O)O)NC1=O (stereo not given) | inactive | –
34 | Oc1ccccc1-c1ccccc1 | inactive | 46 µM (active)
35 | CC1=C(C(=O)Nc2ccccc2)SCCO1 | inactive | –
36 | Cc1ccc(-c2c(Cl)nc(C#N)n2S(=O)(=O)N(C)C)cc1 | inactive | –
37 | CCCCNC(=O)n1c(NC(=O)OC)nc2ccccc21 | inactive | –
